From ChEMBL document CHEMBL3988442, “University of Dundee, Small-Polar-MMV Screening Library” (2021)

These compounds were tested against AMP-activated protein kinase, AMPK (Homo sapiens) (UniProt P54646+O43741+P54619+Q9UGJ0+Q9Y478+Q13131+Q9UGI9) (assay: AMP-dependent Kinase enzyme assay. An in vitro enzyme assay that detects ADP turnover that is directly proportional to AMPK activity. This uses naive AMPK that is activated during the assay with MK-8722). Conditions: 30 µM.
Type: functional
Parameters: scale not given: direction of the effect not stated beside the values

SMILES | Percent Effect [%]
Cc1cc(N2Cc3cnn(CCO)c3C2)nc(-c2ccccc2)n1 | 4.37
Cn1nc(C(=O)NCc2ccc(OC3CCCCC3)nc2)ccc1=O | 8.07
Cc1nc(C)n(CC2CCCN2c2ncnc3sc(C)c(C)c23)n1 (stereo not given) | -3.96
Cc1n[nH]c(C)c1CCN(C)C(=O)c1ccc(CN2CCCCC2)cc1 | -2.68
N#Cc1ccc(SCCC(=O)O)cc1 | 6.5
Cc1cccc(C(C(=O)NC(C)(C)CN2CCOCC2)N(C)C)c1 (stereo not given) | -14.1
O=C(NCCc1nccs1)N1CCC(n2cccc2)CC1 | -2.66
CS(=O)(=O)c1ccc(-c2cc(C3CC3)c(C#N)c(N)n2)cc1 | 12.5
CNc1ncc(C(=O)N2CCCC(CO)(CCCOC)C2)cn1 (stereo not given) | 5.91
CN(CCNC(=O)Nc1cnn(C)c1)Cc1ccc(F)cc1 | 0.603
CN1CCN(c2ccc(F)cc2NC(=O)NCc2ccon2)CC1 | 4.16
CSc1ccc(C(=O)C2CCCN(C(=O)CCn3cncn3)C2)cc1 (stereo not given) | 10.4
COC(=O)c1ccc(CN(C(C)C)C(C)C)o1 | 3.89
CCOC(=O)c1n[nH]cc1CN1CCOC(Cc2ccccc2)C1 (stereo not given) | -0.201
Cc1cc(-n2cccn2)ccc1CN1C[C@@H](CN(C)C)[C@@H](CO)C1 | -2
O=C1CCCCN1Cc1cccc(OC(F)F)c1 | 11.1
CC(C)c1nnc(NC(=O)Cc2csc(-c3nnc[nH]3)n2)s1 | 6.49
CN1CCC(Nc2ccc(F)cc2OCC(F)(F)F)C1=O (stereo not given) | -16.7
Cc1nnsc1CNC(=O)Nc1cccc(N2CCN(C)C2=O)c1 | -11
Cc1nc2c(c(N3CCCOCC3)n1)CCN(c1nccs1)CC2 | -16.9
